Test results as given in PMC4336329 (PLoS ONE, 2015).
Among all 310,000 compounds or so, about 14,000 (4.5%) showed an effect of 50% or more. Effects have a minus sign here. The sample as a whole holds a higher share of strong results than the screen did.

Biological target: human ether-à-go-go-related gene (hERG) potassium channel (human, UniProt Q12809)
Experiment: primary screen, population patch clamp on CHO cells stably expressing hERG; higher = less effect of the substance
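Also: peak tail current of the secondary pulse compared with the same well before compound.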

Chain of human ether-à-go-go-related gene (hERG) potassium channel (Q12809 whole entry, looked up): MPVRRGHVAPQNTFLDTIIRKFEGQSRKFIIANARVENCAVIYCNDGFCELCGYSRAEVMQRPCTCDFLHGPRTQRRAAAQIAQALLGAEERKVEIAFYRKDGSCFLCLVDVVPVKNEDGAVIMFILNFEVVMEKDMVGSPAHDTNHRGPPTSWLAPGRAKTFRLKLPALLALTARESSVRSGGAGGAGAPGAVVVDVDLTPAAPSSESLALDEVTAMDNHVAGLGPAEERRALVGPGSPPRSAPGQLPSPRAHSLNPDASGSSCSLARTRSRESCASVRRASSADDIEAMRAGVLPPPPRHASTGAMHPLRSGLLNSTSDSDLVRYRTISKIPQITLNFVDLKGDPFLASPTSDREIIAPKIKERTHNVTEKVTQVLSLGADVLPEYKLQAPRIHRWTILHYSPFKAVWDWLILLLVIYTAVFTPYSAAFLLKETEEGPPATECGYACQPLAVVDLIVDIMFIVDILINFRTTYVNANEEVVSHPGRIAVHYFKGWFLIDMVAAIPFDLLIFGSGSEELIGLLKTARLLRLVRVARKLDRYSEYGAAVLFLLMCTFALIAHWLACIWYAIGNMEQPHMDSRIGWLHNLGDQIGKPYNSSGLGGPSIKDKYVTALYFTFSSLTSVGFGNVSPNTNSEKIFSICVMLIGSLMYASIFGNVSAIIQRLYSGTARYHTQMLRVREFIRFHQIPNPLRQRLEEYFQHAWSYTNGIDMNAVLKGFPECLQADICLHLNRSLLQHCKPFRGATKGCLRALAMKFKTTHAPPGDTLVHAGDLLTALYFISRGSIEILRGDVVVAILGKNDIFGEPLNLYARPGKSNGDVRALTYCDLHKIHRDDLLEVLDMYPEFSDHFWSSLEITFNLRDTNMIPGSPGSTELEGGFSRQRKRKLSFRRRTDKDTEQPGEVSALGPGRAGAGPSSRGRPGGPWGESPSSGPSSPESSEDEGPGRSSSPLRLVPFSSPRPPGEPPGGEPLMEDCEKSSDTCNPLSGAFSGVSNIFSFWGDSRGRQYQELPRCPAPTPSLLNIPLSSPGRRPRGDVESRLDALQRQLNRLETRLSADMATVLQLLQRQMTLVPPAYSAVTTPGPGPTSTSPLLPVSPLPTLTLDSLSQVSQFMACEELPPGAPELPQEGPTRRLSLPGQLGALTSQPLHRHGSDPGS

Row | SMILES | hERG current change (%, negative = inhibition) at 10uM [%]
1 | CN1CCc2nc3ccc(Cl)cc3c(-c3ccccc3Cl)c2C1.Cl | -65.7
2 | O=C(Nc1ccccc1N1CCOCC1)c1ccc(N2CCOCC2)c([N+](=O)[O-])c1 | -20.7
3 | COc1ccc(C(c2nnnn2Cc2ccccc2)N2CCN(c3nc4ccccc4s3)CC2)cc1 (stereo not shown) | 13.7
4 | O=S(=O)(Cc1ccccc1)NCC1CCCN(Cc2ccc3nonc3c2)C1 (stereo not shown) | -51.2
5 | CCOCCCNC(=S)N1CCCN(c2nc3cc(C)ccc3cc2C#N)CC1 | -30.9
6 | O=c1ccc2cc(S(=O)(=O)N3CCN(c4cc(Cl)ccc4Cl)CC3)ccc2o1 | -20.7
7 | CC1(C)CC(NC(=O)COc2ccc3ccccc3c2)CC(C)(C)N1 | -12.6
8 | Cc1c(C(N)=O)sc(N)c1C(=O)OC(C)C | 9.72
9 | O=C(CNC(=O)c1cccs1)NCCN1CCN(c2ccccc2F)CC1 | -35.3
10 | CSCCC(NC(=O)COc1ccccc1)C(=O)N1CCOCC1 (stereo not shown) | -9.88
11 | O=C(OCc1cc(=O)oc2cc(O)ccc12)c1cc(S(=O)(=O)N2CCOCC2)ccc1F | 5.32
12 | Cc1ccc(C(=O)Nc2cccc(C(F)(F)F)c2)cc1NC(=O)c1nccnc1N | 8.61
13 | CCc1ccccc1NC(=O)N1C2CCCC1CC(NC(C)=O)C2 (stereo not shown) | 21.4
14 | Cc1ccc(OCCN2CCN(CC(O)Cn3c4ccccc4c4ccccc43)CC2)cc1.O=C(O)C(=O)O (stereo not shown) | -25.1
15 | CCOC(=O)C1(CCOc2ccccc2)CCN(C(=O)c2ccc(-n3cccn3)cc2)CC1 | -78.9
16 | NC(=O)c1ccc(NC(=O)COC(=O)CNC(=O)c2sc3ccccc3c2Cl)cc1 | -12.8
17 | COc1cccc(C(CC(=O)O)NS(=O)(=O)c2ccc3c(c2)N(C(C)=O)CC(C)O3)c1 (stereo not shown) | 24.4
18 | CCCCCCCNC(=O)C1(CC2CC(c3cccc(Br)c3)=NO2)CCN(C(=O)c2cc(OCC)c(OCC)c(OCC)c2)CC1 (stereo not shown) | 4.79
19 | CC(c1ccccc1)n1c(CCCO)nc2ccccc21 (stereo not shown) | -2.26
20 | Cc1noc(/C=C/c2ccco2)c1S(=O)(=O)N1CCC(C(=O)N(C)Cc2ccccc2)CC1 | -4.68
21 | CCN(C(=O)c1ccc(S(=O)(=O)N2CCC(C)CC2)cc1)C1CCS(=O)(=O)C1 (stereo not shown) | 7.87
22 | Cc1ccc(NC(=O)/C(=C/c2cccs2)NC(=O)c2ccco2)cc1 | 6.71

Row | SMILES | hERG current change (%, negative = inhibition) at 10uM [%]
23 | CCOC(=O)N1CCC(NC(=O)C2CCCN(Cc3nc(-c4cccc(C)c4)oc3C)C2)CC1 (stereo not shown) | -63.6
24 | CCN(CC)CCN(Cc1cc2cc(C)cc(C)c2[nH]c1=O)C(=S)NCc1ccco1 | -52.5
25 | Clc1cccc(CN2CCN(c3nc4nonc4nc3NC3CC3)CC2)c1 | -65.4
26 | CCOC(=O)/C(C#N)=C/Nc1ccccc1OC | 0.538
27 | Cc1c(-c2ccccc2)nc2ccccc2c1C(=O)Oc1ccc([N+](=O)[O-])cc1 | -21.6
28 | CC(=O)CC(C)(C)Nc1nc2cc([N+](=O)[O-])ccc2o1 | 0.0382
29 | O=C(/C=C/c1ccccc1)Nc1nnc(SCC(=O)c2ccc3ccccc3c2)s1 | 4.75
30 | Cc1nn(Cc2ccccc2Cl)c2sc(C(=O)NC(C)(C)C)cc12 | 10.7
31 | CCCCN1C(=O)c2ccc(C(=O)Nc3ccccc3N3CCOCC3)cc2C1=O | 7.18
32 | COc1ccc(NC(=S)N/C(=N/S(=O)(=O)c2ccc(C)cc2)c2ccccc2)cc1 | 21.2
33 | O=C(CN1C(=O)/C(=C2\SC(=S)N(CCS(=O)(=O)O)C2=O)c2ccccc21)Nc1cccc(Br)c1 | -73.1
34 | COc1ccc(Cl)cc1C(=O)Nn1c(-c2cccs2)nc2ccccc2c1=O | -5.47
35 | CCOC(=O)N1CCc2c(sc(NC(=O)CN3CCN(C)CC3)c2C(=O)Nc2ccccc2)C1 | -77.2
36 | CN(CCc1cn[nH]c1)Cc1nc(C(c2ccccc2)c2ccccc2)no1 | -38.5
37 | CCOc1ccc(CCNC(=O)C2CCN(c3nnc(-n4cccc4)s3)CC2)cc1OCC | -35.7
38 | COc1ccc([C@@H]2CC=C(C(=O)O)CN2S(=O)(=O)c2ccc(Cl)cc2)cc1 | 7.54
39 | NCCNc1ccc2nnnn2n1 | 38.7
40 | COCCn1c(COc2ccc(C)cc2)nc2ccccc21 | -11.9
41 | Cn1c(NCCCN2CCOCC2)nc2c1c(=O)n(Cc1ccc(Cl)c(Cl)c1)c(=O)n2C | -46
42 | O=C(O)CCn1cc(/C=C2\NC(=S)N(c3ccccc3)C2=O)c(-c2ccc(Br)cc2)n1 | 30.1
43 | CCN(CC)CCn1c(=S)[nH]c2ccccc2c1=O | -25.6
